# Only some compounds are listed: those with a hit (about 5.2% of all), similar ones and a draw of the others.
# Tau fluor counter – counter-screen for tau fibril formation inhibitors; tau K18 P301L Alexa594 fluorescence, heparin fibrillization; Potency, µM (titrated, usually from 57.7 µM), without a hit: at the highest dose activity change, negative = decrease; hit rate 0.93% among 280,000; AID 1463; further: potency means the concentration at half of the fitted maximal effect; nearly all actives have a fitted effect of over 55% in size
#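 Human tau K18 P301L (15 uM unlabeled, 0.24 uM Alexa 594-labeled) in 100 mM sodium acetate pH 7 with 20 uM heparin, 6 hr at 37 C. ThT 30 uM added, 1 hr ambient; Alexa 594 FP and total fluorescence read at 555/632 nm.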
# Tau fibril ThT – inhibitors of human tau fibril formation, thioflavin T binding; P10636; recombinant tau K18 P301L, heparin-induced fibrillization, ThT fluorescence; Potency, µM (titrated, usually from 57.4 µM), for inactives: at the top dose activity, negative = inhibition, usual class: inhibitors; hit rate 2.1% among 270,000; AID 1460; further: potency means the concentration at half of the fitted maximal effect; nearly all actives have a fitted effect of over 55% in size
# Target sequence (P10636 561-689 P618L limits assumed): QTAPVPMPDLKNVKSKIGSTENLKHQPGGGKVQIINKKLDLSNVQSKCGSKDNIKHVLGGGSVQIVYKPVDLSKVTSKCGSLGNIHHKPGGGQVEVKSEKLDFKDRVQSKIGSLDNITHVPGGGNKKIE
#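 Fibril formation assay: tau K18 P301L at 15 uM with trace Alexa 594 label, heparin inducer 20 uM, pH 7 sodium acetate buffer, 37 C for 6 hr; endpoint ThT signal.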
# Tau fibril FP – blocks human tau fibril formation measured by polarization | P10636 | K18 P301L tau heparin fibrillization, Alexa594 FP, 6 h | Potency, µM (titrated, usually from 57.7 µM), for the others: at the highest dose activity, negative = inhibition, hits mostly inhibitors | hit rate 0.39% among 280,000; further: potency means the concentration at half of the fitted maximal effect; nearly all actives have a fitted effect of over 55% in size
#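 FP of Alexa 594-tau after heparin (20 uM) induction. Substrate: human K18 P301L, 15 uM unlabeled, 0.24 uM labeled. Buffer 100 mM sodium acetate pH 7. 6 hr, 37 C.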
# Sfp inh – inhibitors of Bacillus subtilis Sfp phosphopantetheinyl transferase. Biochemical Sfp PPTase activity, qHTS. hit rate 3.5% among 310,000. Q9F4F7. Potency, µM, without a hit: largest response in the series, negative = inhibition, most hits filed as inhibitors. AID 1490;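 further: the enzyme is Sfp with the accession as filed and its product quenches rhodamine fluorescence; potency means the concentration at half of the fitted maximal effect; 0% = enzyme reaction without inhibitor and -100% = no enzyme wells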
#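 Sfp 15 nM + cpd, 15 min RT; start w/ rhodamine-CoA 5 uM, BHQ-2-YbbR 12.5 uM (final); 50 mM Hepes pH 7.6, 10 mM MgCl2, 0.01% NP-40, 0.01% BSA; read 525/598 nm at 0 and 30 min.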
# Coupling enz – coupling enzyme interference in Giardia aldolase counter-screen. hit rate 0.67% among 290,000. activity change, negative = inhibition, % at 58.2 µM, hits read low. coupling enzyme system counterscreen, AmpLite Red fluorescence. AID 2472; in the data active means activity change below about -30%
#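 Counterscreen lacking aldolase: glyceraldehyde-3-phosphate coupling-enzyme reagent preincubated 10 min at RT with compound (at 57.5 uM final), then substrate/coupling system with AmpLite Red added; fluorescence read at 525/598 nm after 20 min RT.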
# * marks the source's active call; other numbers are inactive results; u = inconclusive; x = no result given; [ ] = remark or other dose. Unless noted, the call rests on the fitted dose curve; in most records, active means well fitted curve in the direction sought with a large enough effect; inconclusive means small, poorly fitted or top-dose-only effect, or another doubt; inactive means no such curve, though single readings can be large; an effect the other way counts as inactive or inconclusive. Unless noted, on the % scale 0 is the no-effect control and ±100 the full control effect.
SMILES,Tau fluor counter,Tau fibril ThT,Tau fibril FP,Sfp inh,Coupling enz
Cc1ccc(OCc2nnc(SCC(=O)O)n2N)cc1,0.6%,-0.6%,1.2%,-11.3%,1.6
N#Cc1c(NC(=O)CCC(=O)O)sc2c1CCCCC2,-12.6%,20µM*,u,20µM*,-22.5
Cc1noc(C)c1C(=O)N1CCC[C@@]2(CCN(Cc3cc(C(F)(F)F)cc(C(F)(F)F)c3)C2)C1,x,x,x,-4.6%,2.5
Cc1ccc(CNC(=O)c2c[nH]n3c(=O)c(Cc4ccc(F)cc4Cl)c(C)nc23)cc1,u,28.2µM*,-5.0%,x,x
COc1cccc(-c2nnc3n2N=C(c2ccccc2OC)CS3)c1,x,x,x,-10.3%,-3.7
COc1cc(CNCCN2CCOCC2)ccc1OCC(=O)NC(C)(C)C,18.1%,16.2%,4.3%,70.8µM*,-2.8
O=C(CSc1nc2ccccc2s1)NNC(=O)Nc1ccc(Cl)c(Cl)c1,u,-16.5%,20µM*,6.2%,-0.1
Cc1ccc(C2(c3ccc(C)cc3)CC2C(=O)Nc2ccc([N+](=O)[O-])cc2O)cc1 (stereo not drawn),10µM*[quencher],-13.8%,u,19.0%,-15.7
COc1ccccc1N1CCN(Cc2ccco2)CC1,-14.2%,u,2.8%,-24.0%,-0.1
CN(C)CCNC(=O)/C(=C/c1ccc(-c2ccc(Cl)cc2)o1)NC(=O)c1ccccc1,-6.6%,-8.5%,-0.5%,-30.9%,3.0
Oc1ccc2ccccc2c1C=Nc1ccccc1-c1nc2ccccc2[nH]1,u,28.2µM*,-4.4%,4.4%,-32.1*
CCCCC(=O)OCC(=O)[C@]1(O)Cc2c(O)c3c(c(O)c2[C@H](OC2CC(NC(=O)C(F)(F)F)C(O)C(C)O2)C1)C(=O)c1c(OC)cccc1C3=O (stereo partly drawn),x,x,x,8.7%,x
C=C(C(C)=O)C(O)c1ccccc1 (stereo not drawn),2.8%,-11.6%,8.0%,-19.1%,3.5
Cc1ncc(N=Nc2ccc(F)cc2)c(-c2ccc(Cl)cc2)n1,-16.5%,-14.5%,11.8%,6.5%,-1.9
COc1ccc(/C=C/C(=O)Nc2ccc3nc(N4CCC(C)CC4)cc(C)c3c2)cc1,3.98µM*[quencher],u,13.1%,x,x
O=S(=O)(/N=S1/CC=CCN1S(=O)(=O)c1ccccc1)c1ccccc1 (stereo not drawn),-0.8%,u,u,1.41µM*,6.7
COc1ccc(Cl)cc1NC(=O)c1nnn(CC(=O)Nc2ccc(OC)c(OC)c2)c1N,x,x,x,0.6%,-2.7
Cc1c(C#N)c(N)nc(Cl)c1C#N,-7.9%,-11.1%,-14.8%,-12.3%,1.4
CCOc1cc(C2CC(=O)N3CN(C4CCCCC4)CSC3=C2C#N)ccc1O (stereo not drawn),-25.5%,14.1µM*,u,3.55µM*,-35.2*
COc1ccc(CC(=O)Nc2nc3c(s2)CC(C(C)(C)C)CC3)cc1 (stereo not drawn),-3.5%,6.2%,-5.2%,x,x
CC(C)Cn1c(/C=N/Nc2nc3ccccc3[nH]2)nc2ccccc21,28.2µM*[quencher],u,13.0%,-10.9%,-0.1
Cc1cccc(C)c1OCc1nc2ccccc2c(=O)n1/N=C/c1c[nH]c2ccccc12,3.55µM*[quencher],-4.8%,u,37.0%,-2.5
CC(=O)c1ccc(NS(=O)(=O)c2ccc(N)cc2)cc1,-3.6%,-2.0%,-3.5%,12.3%,4.1
Cc1ccccc1CN1CCN(C(=O)CC(C)C)CC1,x,x,x,79.4µM*,0.4
O=C(Nc1ccc(Cc2ccncc2)cc1)c1ccc(Cl)c([N+](=O)[O-])c1,6.4%,12.7%,-1.4%,12.1%,-36.1*
SMILES,Tau fluor counter,Tau fibril ThT,Tau fibril FP,Sfp inh,Coupling enz
COc1cccc([C@@H]2Oc3ccc(Br)cc3[C@H](O)[C@H]2O)c1,-2.2%,-1.4%,6.8%,-16.8%,-0.9
CCc1cccc(CC)c1N(COC)C(=O)Cn1c(C(C)O)nc2ccccc21 (stereo not drawn),-5.4%,-7.1%,-3.0%,89.1µM*,-21.4
COCCNC(=O)CCc1c(C)n(C)c2cc(-c3cc(OC)c(OC)c(OC)c3)nn2c1=O,1.5%,-1.9%,8.6%,x,x
COC(=O)c1cccc(NC(=O)CN2CCN(Cc3ccccc3)CC2)c1,-4.1%,-5.5%,7.6%,16.9%,-0.2
COC(=O)CN1C(=O)CSc2ccc(S(=O)(=O)Nc3cccc(Cl)c3C)cc21,-15.7%,4.1%,-5.0%,x,x
CCOCCCNC(=O)c1c[nH]c2ccc(S(=O)(=O)Nc3cccc(OC)c3)cc2c1=O,3.0%,0.0%,0.8%,12.5%,6.1
COc1ccc(Cn2ccc3nc(C)c(C(=O)N4CCN(c5ccccc5F)CC4)cc3c2=O)cc1,-12.2%,-15.4%,-1.0%,x,x
CCOc1ccc(C(=O)Oc2ccc(NC(C)=O)cc2)cc1,1.8%,-9.8%,4.4%,3.6%,4.2
COc1cc(NC(=O)CSc2ccc(-c3sc(C)nc3C)nn2)cc(OC)c1,-24.2%,u,-3.8%,x,x
